Reference: the supplement of paper PMC7530171
Counter-ions that a name gives are not always drawn. ± gives the standard deviation.

What follows are compounds tested on THP-1 macrophages infected with Mycobacterium tuberculosis H37Rv (assay: intracellular M.tb growth inhibition relative to DMSO (0) and 4 uM bedaquiline (100); higher = stronger inhibition of intracellular bacterial growth). Conditions: 10 µM; 4 days.
Method: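 OICR kinase inhibitor library screened in duplicate at 10 uM against THP-1 macrophages (PMA-differentiated) infected with M. tuberculosis H37Rv-pTEC27 (tdTomato RFP), 4 days at 37 C. Rows with complete host cell loss (placeholder inhibition 0, cell loss 100) were removed.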

`COc1cc(N2CCC(N3CCN(C)CC3)CC2)ccc1Nc1ncc(Cl)c(Nc2ccccc2S(=O)(=O)C(C)C)n1` and `C=CC(=O)Nc1cccc(Oc2nc(Nc3ccc(N4CCN(C)CC4)cc3OC)ncc2Cl)c1` are within error of each other in “intracellular M.tb growth inhibition” value: -4.08 ± 19% for the first, -39 ± 120% for the second.

`Nc1ncnc2c1c(-c1cccc(OCc3ccccc3)c1)cn2C1CC(CN2CCC2)C1` (stereo not given) and `O=c1cc(N2CCOCC2)oc2c(-c3ccccc3)cccc12` are within error of each other in “intracellular M.tb growth inhibition” value: -22.8 ± 12% for the first, -0.768 ± 100% for the second.

First: C[C@@H]1CCN(C(=O)CC#N)C[C@@H]1N(C)c1ncnc2[nH]ccc12
Second: COc1cc(SC)ccc1C(=O)N1CCC(Cc2ccccc2)CC1
The “intracellular M.tb growth inhibition” value of the first is lower: -17.5 ± 21% for the first, 41.8 ± 12% for the second.

First: Cc1cc(C)c(/C=C2\C(=O)Nc3ccccc32)[nH]1
Second: Cn1cc(/C=C2\C(=O)Nc3cccnc32)c2ccccc21
The “intracellular M.tb growth inhibition” value of the first is higher: 8.19 ± 12% for the first, -49.9 ± 14% for the second.

`CC[C@H](Nc1ncnc2[nH]cnc12)c1nc2cccc(F)c2c(=O)n1-c1ccccc1` and `C[C@]1(O)C[C@@H](c2nc(-c3ccc4ccc(-c5ccccc5)nc4c3)c3c(N)nccn32)C1` are within error of each other in “intracellular M.tb growth inhibition” value: -236 ± 290% for the first, 39.2 ± 24% for the second.

`O=C(Nc1cccc(Cl)c1)Nc1ncc(CCNc2ncnc3ccsc23)s1` and `O=C(O)c1ccc2c(c1)nc(Nc1cccc(Cl)c1)c1ccncc12` are within error of each other in “intracellular M.tb growth inhibition” value: -53.6 ± 76% for the first, -112 ± 130% for the second.

Compared with `C[C@@H](Oc1cc(-c2cnn(C3CCNCC3)c2)cnc1N)c1c(Cl)ccc(F)c1Cl`, `O=C(NOCC1CC1)c1cc(Br)c(F)c(F)c1Nc1ccc(I)cc1Cl` is higher in “intracellular M.tb growth inhibition” value: -114 ± 120% for the first, 59.8 ± 16% for the second.

`N#Cc1c(NC(=O)c2cccc3ccccc23)sc2c1CCCC2` and `N#C/C(=C\c1ccc(O)c(O)c1)C(=O)NCc1ccccc1` are within error of each other in “intracellular M.tb growth inhibition” value: -226 ± 330% for the first, 9.47 ± 28% for the second.

`Nc1cccc(-c2cc3c(Oc4cccc(O)c4)ncnc3[nH]2)c1` and `Nc1ccc(C(=O)Nc2cccc(-c3nc(N4CCOCC4)c4oc5ncccc5c4n3)c2)cn1` are within error of each other in “intracellular M.tb growth inhibition” value: -14.2 ± 26% for the first, 17.6 ± 65% for the second.

`CCc1cc(Nc2nccc(-c3c(-c4ccc(OC)c(C(=O)Nc5c(F)cccc5F)c4)nc4ccccn34)n2)c(OC)cc1N1CCC(N2CCN(S(C)(=O)=O)CC2)CC1` and `COC(=O)Nc1ccc(-c2nc(N3CCOCC3)c3cnn(C4CCN(C(=O)OC)CC4)c3n2)cc1` are within error of each other in “intracellular M.tb growth inhibition” value: -49.9 ± 68% for the first, -222 ± 330% for the second.

Going from `CCCOc1ccc(/C=C2/SC(=O)NC2=O)cc1` [PIM1/2 Kinase Inhibitor VI] to `COc1ccc(S(=O)(=O)N(C(C)=O)c2ccccc2/C=C/c2cc[n+]([O-])cc2)cc1`, the “intracellular M.tb growth inhibition” value falls from 24.9 ± 13% to -316 ± 310%.

`CS(=O)(=O)CCNCc1nc(-c2ccc3ncnc(Nc4ccc(OCc5cccc(F)c5)c(Cl)c4)c3c2)cs1` and `CNC(=O)c1cc(Oc2ccc(NC(=O)Nc3ccc(Cl)c(C(F)(F)F)c3)c(F)c2)ccn1` are within error of each other in “intracellular M.tb growth inhibition” value: 37.8 ± 12% for the first, 50.6 ± 65% for the second.

`O=C1c2ccc(O)c(O)c2C(=O)c2c(O)ccc(O)c21` [Quinalizarin] and `CC1=C(C(=O)Nc2cc3cn[nH]c3cc2F)C(c2ccc(C(F)(F)F)cc2)CC(=O)N1` (stereo not given) are within error of each other in “intracellular M.tb growth inhibition” value: -115 ± 210% for the first, -101 ± 100% for the second.

`Cc1nc(Nc2ncc(C(=O)Nc3c(C)cccc3Cl)s2)cc(N2CCN(CCO)CC2)n1` [Dasatinib] and `COc1cc2c(N3CCN(C(=O)Nc4ccc(OC(C)C)cc4)CC3)ncnc2cc1OCCCN1CCCCC1` are within error of each other in “intracellular M.tb growth inhibition” value: 47.9 ± 35% for the first, 53 ± 8% for the second.

`Oc1cccc(-c2nc(N3CCOCC3)c3sccc3n2)c1` [PI3-Kinase a Inhibitor 2] and `Cc1nc(N)sc1-c1ccnc(Nc2ccc(N3CCOCC3)cc2)n1` are within error of each other in “intracellular M.tb growth inhibition” value: -170 ± 240% for the first, 13.1 ± 18% for the second.

`Oc1ccc(-c2nc(-c3ccc(F)cc3)c(-c3ccncc3)[nH]2)cc1` and `OCCC#Cc1nc(-c2ccc(F)cc2)c(-c2ccncc2)n1CCCc1ccccc1` are within error of each other in “intracellular M.tb growth inhibition” value: 8.19 ± 7.9% for the first, 14.2 ± 4.9% for the second.

Going from `CC(C)c1cnn2c(NCc3ccccc3)cc(NCCCCCCN)nc12` [BS-181 hydrochloride] to `CC(C)c1cc(/C=C(\C#N)C(=O)NCCCc2ccccc2)cc(C(C)C)c1O` [Tyrphostin SU 1498], the “intracellular M.tb growth inhibition” value rises from 3.6 ± 5.1% to 50.29 ± 0.083%.

`c1ccc(-c2n[nH]c3c2oc2ccccc23)cc1` and `NC1(c2ccc(-c3nc4ccn5c(=O)[nH]nc5c4cc3-c3ccccc3)cc2)CCC1` are within error of each other in “intracellular M.tb growth inhibition” value: 7.69 ± 11% for the first, -62.1 ± 130% for the second.

Going from `COc1cc(F)c(F)c(Nc2ccc(I)cc2F)c1NS(=O)(=O)C1(C[C@H](O)CO)CC1` to `COc1cc(OC2CCN(C)CC2)ccc1Nc1ncc2c(n1)n(C1CCCC1)c(=O)n2C`, the “intracellular M.tb growth inhibition” value falls from 44.7 ± 27% to -17.7 ± 25%.

`N#C/C(=C(/N)Sc1ccc(N)cc1)c1ccccc1C(F)(F)F` and `CN(C)CCOc1cc(-c2cn[nH]c2)ccc1NC(=O)C1COc2ccccc2O1` (stereo not given) are within error of each other in “intracellular M.tb growth inhibition” value: 5.44 ± 36% for the first, -97.9 ± 79% for the second.
